The source of these data is PubChem BioAssay.

Experiment [1] can be described thus: optical density shifts of acrAB sulA E. coli – strain DRC41, OD650, 48 h, E. coli filamentation inducer project, primary screen (AID 1152).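 Note: E. coli MC1000 strain DRC41 lacking acrAB efflux pump and sulA.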 To be noted: higher = more signal, called active from +8 up or from −8 down.
Experiment [2] is described as follows: probe aLefty1 binding on compound microarray – biochemical, small-molecule microarray, 635/667 nm fluorescence, primary screen (AID 1153).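 Note: score merges spot fluorescence with signal-to-noise ratio from the scanned slide images.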 The note with it: higher = more signal.
Experiment [3] in a line: plasmodial surface anion channel blockers, osmotic lysis – cell-based, P. falciparum Indochina, OD700, 1 h, primary screen (AID 1154). To be noted: P. falciparum Indochina infected RBC osmotic lysis, higher = more signal, called active from +8 up or from −8 down.
Experiment [4] is described as follows: plasmodial surface anion channel blockers, osmotic lysis – cell-based, P. falciparum Indochina, OD700, 2 h, primary screen (AID 1155).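 Note: lysis reports solute entry through the parasite surface anion channel PSAC.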 To be noted: P. falciparum Indochina infected erythrocytes, higher = more signal, called active from +8 up or from −8 down.
Experiment [5] is described as follows: changes in parasitized red cell lysis, either direction – P. falciparum Indochina, OD700, 3 h, PSAC antagonist project, primary screen (AID 1156). The note with it: P. falciparum-infected erythrocytes, osmotic lysis, higher = more signal, called active from +8 up or from −8 down.
Experiment [6] is described as follows: plasmodial surface anion channel blockers, osmotic lysis – cell-based, P. falciparum Indochina, OD700, 18 h, primary screen (AID 1157). To be noted: P. falciparum Indochina infected erythrocytes, osmotic lysis OD700, 18 h; higher = more signal, called active from +8 up or from −8 down.
A short description of experiment [7]: S6 kinase pathway phospho-S6 level changes – cell-based, A549, cytoblot, luminescence, serum-stimulated, primary screen (AID 1158).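 Note: serum-stimulated A549 lung adenocarcinoma cells; signal is phosphorylated S6 detected by cytoblot immunostaining with HRP secondary.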 To be noted: 5 h, higher = more signal.
Experiment [8] has as its target NADPH oxidase 2 (Homo sapiens) (UniProt P04839). Put plainly: compounds shifting NOX2 Amplex Red fluorescence – cell-based, HEK293-NOX2, PMA-stimulated, NOX inhibitor project, primary screen (AID 1159). Note: test concentration not given here. To be noted: 45 min, higher = more signal, called active from +8 up or from −8 down.
Experiment [9] has as its target NADPH oxidase 4 (Homo sapiens) (UniProt Q9NPH5). In words: compounds shifting NOX4 Amplex Red fluorescence – cell-based, HEK293-NOX4, tetracycline-induced, NOX inhibitor project, primary screen (AID 1160). The note with it: HEK293-NOX4, Amplex Red H2O2 fluorescence, 45 min; higher = more signal, called active from +8 up or from −8 down.
The target of experiment [10] is NADPH oxidase 5 (Homo sapiens) (UniProt Q96PH1). In words: compounds shifting NOX5 Amplex Red fluorescence – cell-based, HEK293-NOX5, NOX inhibitor project, primary screen (AID 1161). To be noted: HEK293-NOX5, ionomycin, 45 min, higher = more signal.
Experiment [11] in a line: compound effects on lung adenocarcinoma cell viability – A549, calcein-AM fluorescence, 48 h, basal, profiling panel (AID 1162). Note: test concentration not given here. To be noted: higher = more signal.
A short description of experiment [12]: compound effects on differentiated 3T3-L1 adipocyte viability – cell-based, 3T3-L1 adipocytes, calcein-AM fluorescence, 48 h, basal, profiling panel (AID 1163). Note: test concentration not given here. The note with it: 3T3-L1 adipocytes viability, higher = more signal.
A short description of experiment [13]: compound effects on hepatocellular carcinoma cell viability – HepG2, calcein-AM fluorescence, 48 h, basal, profiling panel (AID 1164). Note: test concentration not given here. The note with it: higher = more signal.
Experiment [14] can be described thus: compound effects on multiple myeloma cell viability – MM1S, calcein-AM fluorescence, 48 h, basal, profiling panel (AID 1165).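 Note: viability of MM1S multiple myeloma cells under basal unstimulated conditions; test concentration not given here.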 The note with it: higher = more signal.
Experiment [15] can be described thus: calcein-AM signal in unstimulated myeloma cells – cell-based, calcein-AM fluorescence, 48 h, PK04 Diversity Set, profiling panel (AID 1166).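 Note: cells grown under basal conditions without added stimulus; test concentration not given here.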 The note with it: RPMI8226 myeloma viability, higher = more signal.
Experiment [16] in a line: JC-1 mitochondrial signal, unstimulated HepG2 cells – cell-based, JC-1 fluorescence, 24 h, 100 nL compound, profiling panel (AID 1167). Note: test concentration not given here. The note with it: HepG2 mitochondrial potential, higher = more signal.
The nature of experiment [17]: JC-1 mitochondrial signal, unstimulated adipocytes – cell-based, JC-1 fluorescence, 3T3-L1 adipocytes, 24 h, 100 nL compound, profiling panel (AID 1168). Note: test concentration not given here. The note with it: JC-1 mitochondrial fluorescence, higher = more signal, called active from +8 up or from −8 down.
A short description of experiment [18]: JC-1 mitochondrial signal, unstimulated myeloma cells – cell-based, JC-1 fluorescence, RPMI8226, 24 h, 100 nL compound, profiling panel (AID 1169). Note: test concentration not given here. To be noted: JC-1 mitochondrial potential fluorescence, higher = more signal.
Experiment [19] is described as follows: JC-1 mitochondrial signal, unstimulated MM1S myeloma – cell-based, JC-1 fluorescence, 24 h, 100 nL compound, profiling panel (AID 1170). Note: test concentration not given here. The note with it: MM1S mitochondrial potential, higher = more signal.
Experiment [20] is described as follows: resazurin metabolic signal in A549 cells – cell-based, resazurin fluorescence, 24 h, PK04 Diversity Set, profiling panel (AID 1171). Note: test concentration not given here. The note with it: A549 viability, higher = more signal, called active from +8 up or from −8 down. (In general: Alamar Blue is a resazurin reagent that responds to reducing activity.)

Activity calls are given as the source filed them.

Sequence of NADPH oxidase 2 (Homo sapiens) (P04839 whole entry, looked up): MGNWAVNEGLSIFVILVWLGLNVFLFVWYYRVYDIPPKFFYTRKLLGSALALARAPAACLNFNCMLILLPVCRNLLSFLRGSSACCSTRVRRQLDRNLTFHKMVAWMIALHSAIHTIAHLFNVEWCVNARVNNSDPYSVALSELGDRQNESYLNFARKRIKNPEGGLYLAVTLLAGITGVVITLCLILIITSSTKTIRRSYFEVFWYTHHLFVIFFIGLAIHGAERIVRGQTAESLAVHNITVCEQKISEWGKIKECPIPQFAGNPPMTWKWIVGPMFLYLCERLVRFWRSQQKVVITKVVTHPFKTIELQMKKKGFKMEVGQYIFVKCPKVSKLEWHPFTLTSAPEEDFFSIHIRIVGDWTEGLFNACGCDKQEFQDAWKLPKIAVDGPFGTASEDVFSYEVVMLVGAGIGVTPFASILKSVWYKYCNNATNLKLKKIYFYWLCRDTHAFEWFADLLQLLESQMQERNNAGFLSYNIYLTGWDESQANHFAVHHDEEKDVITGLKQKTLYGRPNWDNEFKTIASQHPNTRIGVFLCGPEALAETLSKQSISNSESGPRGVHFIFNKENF
Sequence of NADPH oxidase 4 (Homo sapiens) (Q9NPH5 whole entry, looked up): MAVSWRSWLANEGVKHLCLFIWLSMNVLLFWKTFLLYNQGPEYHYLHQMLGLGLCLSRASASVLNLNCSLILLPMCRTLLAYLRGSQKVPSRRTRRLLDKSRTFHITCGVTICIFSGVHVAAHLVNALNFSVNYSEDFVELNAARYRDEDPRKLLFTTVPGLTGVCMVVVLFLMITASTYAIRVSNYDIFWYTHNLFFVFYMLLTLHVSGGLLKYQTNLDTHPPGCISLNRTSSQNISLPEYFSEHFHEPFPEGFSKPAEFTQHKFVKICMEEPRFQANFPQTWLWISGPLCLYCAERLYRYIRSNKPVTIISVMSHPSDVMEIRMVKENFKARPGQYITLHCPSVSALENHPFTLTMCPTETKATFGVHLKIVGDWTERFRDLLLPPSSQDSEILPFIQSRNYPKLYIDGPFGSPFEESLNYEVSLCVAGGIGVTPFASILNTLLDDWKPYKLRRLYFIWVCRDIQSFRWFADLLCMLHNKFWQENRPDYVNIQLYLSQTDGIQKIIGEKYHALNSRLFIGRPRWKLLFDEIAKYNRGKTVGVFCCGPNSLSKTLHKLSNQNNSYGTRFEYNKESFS
Sequence of NADPH oxidase 5 (Homo sapiens) (Q96PH1 whole entry, looked up): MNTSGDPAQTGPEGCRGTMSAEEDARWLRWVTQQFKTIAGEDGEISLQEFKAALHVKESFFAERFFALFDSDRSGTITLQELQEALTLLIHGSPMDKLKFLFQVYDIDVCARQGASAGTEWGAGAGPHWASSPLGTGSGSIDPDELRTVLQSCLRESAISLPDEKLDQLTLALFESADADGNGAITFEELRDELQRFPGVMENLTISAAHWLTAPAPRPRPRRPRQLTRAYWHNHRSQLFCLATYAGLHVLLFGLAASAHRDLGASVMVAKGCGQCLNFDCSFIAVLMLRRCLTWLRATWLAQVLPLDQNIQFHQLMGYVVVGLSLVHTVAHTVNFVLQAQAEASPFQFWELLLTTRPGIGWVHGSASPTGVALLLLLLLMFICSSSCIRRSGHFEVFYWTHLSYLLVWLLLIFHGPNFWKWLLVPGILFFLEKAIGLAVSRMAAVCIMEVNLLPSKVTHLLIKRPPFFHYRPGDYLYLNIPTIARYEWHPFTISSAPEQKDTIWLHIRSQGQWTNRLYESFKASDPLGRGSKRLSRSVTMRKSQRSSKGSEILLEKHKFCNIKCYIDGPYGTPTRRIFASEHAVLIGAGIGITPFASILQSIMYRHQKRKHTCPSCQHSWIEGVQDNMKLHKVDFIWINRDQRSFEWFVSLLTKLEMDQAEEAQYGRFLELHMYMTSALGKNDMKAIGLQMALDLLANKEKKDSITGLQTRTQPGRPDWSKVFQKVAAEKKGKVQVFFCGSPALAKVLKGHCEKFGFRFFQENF

Turning to `CCCCC(=C=CC[C@H](O)c1cccc(OCCO)c1)C[C@H](O)c1ccccn1`, the z-score in experiment [1] is 1.81 (inactive); in [3] it was 13.6 (active); in experiment [4], 0.938 (inactive); in experiment [5], 1.09 (inactive); in [6], -0.676 (inactive); in [7], 1.54. Further, the z-score in [8] was -1.12 (inactive); in experiment [9] it was -0.337 (inactive); in [10], -1.75; in experiment [11], 1.35; in experiment [12], 1.2; in experiment [13], 1.3. Further, the z-score in experiment [14] is -0.497; in experiment [15], 1.43; in experiment [16] it was 1.17; in experiment [17] it was -1.63 (inactive); in experiment [18], 0.0444; in experiment [19], -1.1. Further, the z-score in experiment [20] was 2.05 (inactive). The composite z-score in experiment [2] is -0.272.

Take `[N-]=[N+]=NCc1ccccc1C[C@@]1(C(=O)NCC(O)CO)N=C(c2ccc(OCCCO)cc2)O[C@@H]1c1ccccc1` (stereo not given in full): the z-score is 0.0346 (inactive) in experiment [1]; 25.3 (active) in [3]; 16.3 (active) in experiment [4]; -1.11 (inactive) in [5]; 2.07 (inactive) in experiment [6]; -0.11 in experiment [7]. For the same compound, the z-score in experiment [8] was 0.0842 (inactive); in experiment [9] it was 1.28 (inactive); in experiment [10], 2.5; in experiment [11], -1.64; in experiment [12], 0.195; in experiment [13], -3.17. Moreover, the z-score is -3.22 in [14]; -1.82 in experiment [15]; -2.54 in experiment [16]; 1.67 (inactive) in [17]; -1.12 in experiment [18]; -0.123 in [19]. Also, the z-score in [20] was -1.01 (inactive). The composite z-score in [2] came out at 0.237.

For the compound `COC(=O)[C@@]1(Cc2ccc(OC)cc2)[C@H]2c3cc(C(=O)N(C)C)n(Cc4ccc(C(F)(F)F)nc4)c3C[C@H]2CN1C(=O)c1ccccc1`, the z-score is -0.346 (inactive) in experiment [1]; 0.622 (inactive) in experiment [3]; 0.315 (inactive) in experiment [4]; -0.106 (inactive) in [5]; 0.471 (inactive) in experiment [6]; -0.154 in experiment [7]. The z-score in experiment [8] was 0.152 (inactive); in [9], -1.26 (inactive); in experiment [10], -1.13; in experiment [11] it was 0.212; in experiment [12], -0.624; in [13] it was 0.106. The z-score in experiment [14] was -0.589; in experiment [15], -0.782; in experiment [16], 0.117; in experiment [17], -0.29 (inactive); in experiment [18] it was 0.0192; in experiment [19] it was -1.03. The z-score in experiment [20] was 0.248 (inactive). For the same compound, the composite z-score in experiment [2] was 0.301.

Consider `O=C(O)C1N=C(c2ccc(OCCCO)cc2)N(c2ccccc2)O1` (stereo not given), for which the z-score in experiment [1] was 0.0785 (inactive); in experiment [3] it was 18.5 (active); in [4], 2.35 (inactive); in [5] it was 0.874 (inactive); in experiment [6], 0.497 (inactive); in experiment [7], -0.284. Also, the z-score in [8] is -2.6 (inactive); in experiment [9], 0.0373 (inactive); in experiment [10], -0.638; in [11], -0.906; in experiment [12] it was 0.135; in experiment [13] it was -0.0572. Moreover, the z-score was 0.569 in experiment [14]; -0.547 in [15]; -0.142 in experiment [16]; 0.663 (inactive) in experiment [17]; -1.22 in [18]; -0.228 in [19]. Moreover, the z-score in experiment [20] was 0.417 (inactive). The composite z-score in experiment [2] is 0.0245.

For the compound `COC(=O)[C@@]1(CCC(=O)OC(C)(C)C)N=C(c2ccc(OCCCO)cc2)O[C@H]1c1ccccc1`, the z-score was -1.12 (inactive) in experiment [1]; 26 (active) in [3]; 14.9 (active) in experiment [4]; 2.32 (inactive) in [5]; 1.89 (inactive) in [6]; 0.197 in experiment [7]. For the same compound, the z-score was -2.39 (inactive) in experiment [8]; -0.204 (inactive) in experiment [9]; -2.57 in experiment [10]; -1.68 in experiment [11]; 0.673 in experiment [12]; -0.968 in experiment [13]. The z-score in [14] was -2.83; in experiment [15], -2.83; in [16] it was -2.01; in experiment [17], -0.306 (inactive); in experiment [18], -1.1; in experiment [19], 0.558. In addition, in [20], the z-score is -1.8 (inactive). In addition, in experiment [2], the composite z-score is -0.009.

Turning to `CCN(CC)c1ccc(N2CC=CC34O[C@@H]5/C=C\CCC(C)OC(=O)C5[C@H]3C(=O)N(CCCCCO)[C@@H]4C2=O)cc1` (stereo not given in full), the z-score in experiment [1] was -0.0949 (inactive); in [3], -0.062 (inactive); in experiment [4] it was -0.928 (inactive); in [5], -0.356 (inactive); in experiment [6], -0.427 (inactive); in [7], 0.414. Also, the z-score was -0.0453 (inactive) in experiment [8]; -0.419 (inactive) in [9]; 0.779 in [10]; 0.192 in experiment [11]; -0.743 in experiment [12]; 0.0376 in experiment [13]. Also, the z-score in experiment [14] was 1.56; in experiment [15], -0.863; in [16], 0.423; in experiment [17], 0.158 (inactive); in [18] it was -0.0486; in experiment [19] it was 1.29. Moreover, in experiment [20], the z-score was 0.697 (inactive). This compound also came in with a composite z-score in experiment [2] of -0.147.

As to `COc1cc2c(cc1OC)CN(C(=O)[C@H]1[C@@H]3C(=O)O[C@@H](c4ccccc4)[C@@H](c4ccccc4)N3[C@@H](c3ccccc3OCCO)[C@]13C(=O)Nc1ccc(C#CCCO)cc13)CC2`, the z-score was -0.667 (inactive) in experiment [1]; 3.11 (inactive) in experiment [3]; 1.89 (inactive) in [4]; 1.89 (inactive) in experiment [5]; 0.835 (inactive) in experiment [6]; -0.482 in experiment [7]. Also, the z-score in experiment [8] is 1.44 (inactive); in experiment [9] it was 1.26 (inactive); in [10] it was 0.819; in experiment [11] it was 0.228; in [12] it was -0.538; in experiment [13], -0.368. The z-score is -0.217 in experiment [14]; -0.33 in [15]; -0.641 in experiment [16]; 0.451 (inactive) in experiment [17]; -0.377 in [18]; -0.96 in [19]. Further, the z-score in [20] is 0.426 (inactive). The same compound gave a composite z-score in experiment [2] of 0.112.

Take `CCCCC(O)C1C=CC2C(=O)N(C)C(=O)C2N1N1CCCCC1` (stereo not given): the z-score in [1] was -1.43 (inactive); in [3] it was 0.537 (inactive); in experiment [4] it was 0.917 (inactive); in experiment [5], 0.155 (inactive); in experiment [6], 1.47 (inactive); in [7], -0.751. Moreover, the z-score in experiment [8] is -0.353 (inactive); in experiment [9], 0.133 (inactive); in experiment [10] it was -1.03; in experiment [11], -1.19; in experiment [12], -0.579; in experiment [13], -0.267. Also, the z-score was -0.73 in [14]; -0.173 in [15]; -1.59 in experiment [16]; -0.686 (inactive) in experiment [17]; 0.135 in experiment [18]; -0.026 in [19]. Moreover, the z-score in experiment [20] was -0.377 (inactive). Moreover, the composite z-score in experiment [2] came out at 0.384.
